VP16 counter – VP16 counterscreen qHTS for inhibitors of ROR gamma transcriptional activity; Drosophila S2 Gal4-VP16 UAS-luciferase, luminescence, 20 h; Potency, µM (titrated, usually from 53.6 µM), inactives show at the highest dose activity, negative = inhibition, hits mostly inhibitors; 310,000 compounds, 3.5% hits;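 further: Gal4-VP16 expression switched on by copper sulfate through the metallothionein promoter; nearly all actives have a fitted effect of over 50% in size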
B2AR arrestin – qHTS assay of beta-arrestin-biased ligands of beta2-adrenergic receptor; beta-arrestin recruitment to beta2AR, cell-based reporter; Potency, µM (doses to about 46.1 µM), without a hit: at the top dose activation, most hits filed as activators; 330,000 compounds, 0.02% hits; Beta-2 adrenergic receptor (Homo sapiens), P07550;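 further: 0% = DMSO controls and full agonism = EC100 isoproterenol or metaproterenol; nearly all actives have a fitted effect of over 65% in size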
RORgamma inh – qHTS for inhibitors of ROR gamma transcriptional activity; Nuclear receptor ROR-gamma (Mus musculus), P51450; Potency, µM (doses to about 53.6 µM), without a hit: at the highest dose activity change, negative = inhibition, actives largely listed as inhibitors; AID 2551, 2010; 310,000 compounds, 5.4% hits; Drosophila S2 Gal4-RORgamma UAS-luciferase reporter, 20 h; further: nearly all actives have a fitted effect of over 60% in size
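A Gal4/UAS one-hybrid system in insect cells: metallothionein-promoter Gal4–ROR gamma fusion plus Photinus luciferase reporter. Copper sulfate 700 uM final, 20 hr ambient incubation, luminescent detection after 10 min with reagent.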
NPSR antagonist – qHTS Assay for Antagonists of the Neuropeptide S Receptor: cAMP Signal Transduction | Potency, µM (titrated, usually from 38.3 µM), for inactives: top-dose activity change, negative = inhibition, most hits filed as inhibitors | CHO-NPSR cells, cAMP TR-FRET, antagonist mode | AID 1461, 2008 | 220,000 compounds, 1% hits | Q6W5P4; further: nearly all actives have a fitted effect of over 50% in size
Target sequence (Q6W5P4 whole entry, looked up): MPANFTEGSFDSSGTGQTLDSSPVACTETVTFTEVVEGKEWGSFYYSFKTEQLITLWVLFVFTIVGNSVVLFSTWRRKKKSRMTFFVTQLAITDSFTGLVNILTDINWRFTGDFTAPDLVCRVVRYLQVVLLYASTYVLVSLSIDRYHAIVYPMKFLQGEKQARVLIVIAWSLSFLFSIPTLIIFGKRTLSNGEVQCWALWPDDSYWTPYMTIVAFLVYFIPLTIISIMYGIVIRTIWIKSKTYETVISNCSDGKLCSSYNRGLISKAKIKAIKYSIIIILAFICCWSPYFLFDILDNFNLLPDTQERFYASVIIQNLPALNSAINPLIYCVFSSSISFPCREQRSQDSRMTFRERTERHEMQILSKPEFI
Starred values were filed as active, the others as inactive; ? = inconclusive; · = not tested or not shown; [ ] = remark or other dose. Compounds with a hit are over-represented: about 5.7% of the library has one in this group of screens. The call rests on the fitted dose curve; in most records, active means well fitted curve in the direction sought with a large enough effect; inconclusive means small, poorly fitted or top-dose-only effect, or another doubt; inactive means no such curve, though single readings can be large; an effect the other way counts as inactive or inconclusive. Unless noted, on the % scale 0 is the no-effect control and ±100 the full control effect; potency means the concentration at half of the fitted maximal effect.

SMILES	VP16 counter	B2AR arrestin	RORgamma inh	NPSR antagonist
ClCC(Cl)CCl	-1%	·	2%	·
COC(=O)COc1ccc(C[C@@H](C)NC[C@H](O)c2cccc(Cl)c2)cc1	-7%	·	-13%	·
COc1ccc(N2C(=O)/C(=C/c3ccc(C)o3)C(=O)NC2=S)cc1	-4%	0%	-14%	·
CCC1CN2CCC1CC2C(Oc1cc2ccccc2c2ccccc12)c1ccnc2ccc(O)cc12 (centres undefined)	-3%[10 µM]	·	1%[10 µM]	·
CC1(O)C[C@]2(C)N(O)C3CCCC[C@@H]3N2O1 (some centres undefined)	-3%	-2%	27%	-2%[46.1 µM]
COc1ccc(-c2oc3cc(OC)ccc3c(=O)c2O)cc1	7.9µM*	·	5µM*	·
COc1cccc(-n2nc(C(=O)N3CCC4(CC3)OCCO4)c3ccccc3c2=O)c1	0%	0%	-9%	-7%[46.1 µM]
CC(=O)Oc1c2c(c(CC=C(C)C)c3c1C(=O)C1=CC4CC5C(C)(C)OC(C/C=C(\C)C(=O)O)(C4=O)[C@]15O3)OC(C)(CCC=C(C)C)C=C2 (some centres undefined)	?	·	3.5µM*	·
COc1cc2c(cc1OC)C1C(=O)c3c(cc4c(c3O)C=CC(C)(C)O4)OC1CO2 (centres undefined)	1µM*	·	2.8µM*	·
CNc1ccc2oc(C[C@H]3O[C@@]4(CC[C@H]3C)O[C@H]([C@H](C)C(=O)c3ccc[nH]3)[C@H](C)C[C@H]4C)nc2c1C(=O)O	1.3µM*	0%	-9%	7.9µM*
